# Results published in PubChem BioAssay AID1942 (Johns Hopkins Ion Channel Center, 2009).
# In all, about 2,400 compounds went through this assay and about 580 (24%) were called active. The list is a sample of the results. Values without a mark were called inactive.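 Rule for the calls: active = activity change at or above the mean plus 3 SD of buffer wells without dofetilide, per plate; inactive = the rest.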
# Target: Potassium voltage-gated channel subfamily KQT member 2 (Rattus norvegicus) (UniProt O88943)
# Sequence (O88943 whole entry, looked up): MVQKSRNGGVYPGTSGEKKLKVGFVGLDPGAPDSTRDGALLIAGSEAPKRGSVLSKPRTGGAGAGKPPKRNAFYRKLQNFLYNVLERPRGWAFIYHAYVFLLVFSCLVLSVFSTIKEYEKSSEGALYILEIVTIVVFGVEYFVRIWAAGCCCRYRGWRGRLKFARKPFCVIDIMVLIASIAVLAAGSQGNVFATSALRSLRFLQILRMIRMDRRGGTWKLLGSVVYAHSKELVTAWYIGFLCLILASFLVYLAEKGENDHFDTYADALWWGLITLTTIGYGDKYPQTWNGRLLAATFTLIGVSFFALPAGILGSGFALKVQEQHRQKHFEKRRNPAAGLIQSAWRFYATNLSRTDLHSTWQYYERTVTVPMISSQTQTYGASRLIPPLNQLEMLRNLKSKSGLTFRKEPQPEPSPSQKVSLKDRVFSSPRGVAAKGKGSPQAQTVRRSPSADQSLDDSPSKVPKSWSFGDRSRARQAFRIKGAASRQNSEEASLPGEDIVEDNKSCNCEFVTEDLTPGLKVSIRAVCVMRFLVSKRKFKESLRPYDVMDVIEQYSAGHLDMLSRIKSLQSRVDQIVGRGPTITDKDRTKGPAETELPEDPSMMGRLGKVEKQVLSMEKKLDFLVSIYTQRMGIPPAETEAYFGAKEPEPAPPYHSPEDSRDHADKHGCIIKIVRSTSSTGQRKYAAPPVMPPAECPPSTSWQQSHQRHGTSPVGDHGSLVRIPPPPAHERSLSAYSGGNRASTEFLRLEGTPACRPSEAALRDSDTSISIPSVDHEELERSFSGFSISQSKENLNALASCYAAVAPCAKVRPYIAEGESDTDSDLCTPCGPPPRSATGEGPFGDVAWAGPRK
# Assay: KCNQ2 potentiation in CHO cells – cell-based, FluxOR thallium flux, counter-screen for hERG block protector project, confirmation (AID 1942);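 note: normalized value minus buffer-control mean plus three SD of buffer wells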
# Conditions: FluxOR thallium flux fluorescence, at 10 µM, active compounds read high
row,Compound,"activity change, less the hit threshold"
1,CCC1(c2ccccc2)NC(=S)N(c2ccc(C)c(C)c2)N1 (configuration not stated),111% (active)
2,COc1ccc(OC)c(S(=O)(=O)Nc2ccc(O)c3ccccc23)c1,-22.3%
3,CC(C)(C)c1ccc(/C=C/C(=O)N2CCCCC2)cc1,5.1% (active)
4,O=C1C=C(c2ccccc2)OC(=O)C1C(=O)c1ccccc1 (configuration not stated),-12.8%
5,O=C(Nc1ccc(N2CCOCC2)cc1)c1ccc(S(=O)(=O)N2CCCCC2)cc1,-20.8%
6,CCCN(C(=O)c1ccco1)c1nnc(-c2ccncc2)s1,-7.4%
7,COc1ccc(-c2cc(C(F)(F)F)nc(N3CCCCC3)n2)cc1OC,-16.3%
8,COc1cc2c(=O)nc3n(c2cc1OC)C(c1ccccc1)N=C(N)N3 (configuration not stated),-18.8%
9,CSc1nc2c(c(=O)[nH]1)C(c1ccc(Cl)cc1)CC(=O)N2 (configuration not stated),-14%
10,Cc1noc(C)c1CSc1ncnc2sc3c(c12)CCCCC3,14.8% (active)
11,O=C(NCC(c1cccs1)N1CCOCC1)c1cc(S(=O)(=O)N2CCOCC2)ccc1F (configuration not stated),-15.4%
12,Cc1ccc(C(=O)NC(=S)N(C)C2CCCCC2)cc1Br,2.9% (active)
13,O=C(COC(=O)c1cc[n+]([O-])cc1)Nc1cc([N+](=O)[O-])ccc1Cl,-11.7%
14,COCC(=O)N(Cc1ccco1)c1nnc(C2CCOC2)s1 (configuration not stated),-22.7%
15,COc1ccc(CNC(=O)C2CCCN2)cc1OC (configuration not stated),-26.1%
16,COc1ccc(C(=O)c2oc3ccccc3c2N)cc1,-8.5%
17,COc1cc(/C=C2/C(=O)NN(c3ccc(Cl)c(Cl)c3)C2=O)cc([N+](=O)[O-])c1O,-18.7%
18,COc1ccc2c(C(=O)CN3CCN(c4ccccc4)CC3)c[nH]c2c1,-21.6%
19,CNC(=O)COC(=O)c1cccc(S(=O)(=O)N2CCN(c3ccc(F)cc3)CC2)c1,-11.1%
20,CCC(C)c1ccccc1NC(=O)C(C)NCCN(C)C (configuration not stated),-17.2%
21,CCOC(=O)CP(=O)(c1ccccc1)c1ccccc1,-20%
22,O=C(NC(=S)N1CCN(c2ccccc2)CC1)c1c(F)cccc1F,-2.6%
23,Cc1ccc(CN2CCN(CC(=O)NC(C)c3ccc4c(c3)OCCO4)C2=O)cc1 (configuration not stated),16.9% (active)
24,COc1ccc(/C=C/C(=O)NC(=S)NNC(=O)c2cccs2)cc1,-21.3%
25,CCC1(c2ccc(Cl)cc2)NC(=S)N(c2ccccc2)N1 (configuration not stated),84.8% (active)
26,COc1cccc(/C=N/n2c(SC)nnc2-c2ccccc2)c1O,2.8% (active)

row,Compound,"activity change, less the hit threshold"
1,Cc1nc2n(n1)CC(O)CS2 (configuration not stated),-16.3%
2,C/C(=N\NC(=O)c1cc2ccccc2cc1O)c1ccccn1,-9.4%
3,CN(CCc1ccccn1)C(=O)CCC1CCCN(C(=O)c2ccsc2)C1 (configuration not stated),-13.1%
4,COc1ccc(-c2csc(NC(=S)NC(=O)c3cccs3)n2)cc1OC,-5.3%
5,Cc1[nH]n(-c2ccc(F)cc2)c(=O)c1/C=N/c1sc2c(c1C#N)CCCC2,21.6% (active)
6,O=S(=O)(NC(=S)NC1CCCCC1)c1ccc(Cl)cc1,19.8% (active)
7,CC(C)c1ccc(CNc2nc3nc4c(c(=O)n3[nH]2)CCC4)cc1,0.8% (active)
8,CCc1cc2c(=O)n(CCC(C)C)c(=S)[nH]c2s1,54% (active)
9,N/C(=N\OS(=O)(=O)c1cccc([N+](=O)[O-])c1)c1ccncc1,1.3% (active)
10,C=C(C)CSc1nc(N)cc(=O)[nH]1,-12%
11,COc1cccc(NC(=S)NC(C)c2ccc(OC)c(OC)c2)c1 (configuration not stated),-23.4%
12,COc1ccccc1-n1cnc2cc(NS(=O)(=O)c3ccc(Br)cc3)ccc21,-25.5%
13,O=C(N/N=C/c1ccccn1)c1cc(-c2ccc(Br)cc2)nc2ccccc12,-26.1%
14,C=CCN(c1ccccc1)S(=O)(=O)c1cccc(C(=O)Nc2nnc(SCC)s2)c1,-20.2%
15,Cc1onc(-c2ccccc2Cl)c1C(=O)NC(=S)Nc1ccc(C(C)C)cc1,-9%
16,Cc1ccc(NC(=O)CN2C(=O)N/C(=C/c3ccccc3OCc3cccc(C(=O)O)c3)C2=O)cc1,-18.7%
17,COCCOC(=O)C1=C(C)Nc2ncnn2C1c1ccc(F)cc1 (configuration not stated),-22%
18,O=C(COc1ccc2c3c(c(=O)oc2c1)CCC3)N[C@@H](Cc1ccccc1)C(=O)O,8.1% (active)
19,Nc1nc2c(s1)CCCCCCCCCC2,-3%
20,COc1ccccc1/C=C1\SC(=S)N(NS(=O)(=O)c2ccc(C)cc2)C1=O,-24.5%
21,O=C1c2ccccc2C(=O)N1Cc1ccco1,-11.8%
22,CCCN(Cc1ccccc1)C(=S)NC(=O)c1ccccc1[N+](=O)[O-],92.5% (active)
23,CC(NS(=O)(=O)c1ccccc1)C(N)=O (configuration not stated),-21.1%
24,CC(C)NC(=S)N/N=C/c1ccc(C(C)(C)C)cc1,-8.8%
25,CC(C)(C)SCCNC(=O)CN1C(=O)c2ccccc2S1(=O)=O,-13.2%
26,CCOC(=O)C1=C(O)c2ccccc2C(=O)/C1=C\c1ccc(CC)cc1,-1.8%
